Source: paper PMC5540273 (PLoS ONE, 2017)

Each compound was assayed on CSNK2A2. Details: concentration: 1 μM, replicates: in singlicate; n = 1.
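Further: KINOMEscan kinase panel screen.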

Row | Structure (SMILES) | %Inh
1 | COc1ccc(NC(=O)Nc2ccc(C)c(-c3ccc(C(=O)Nc4ccncc4)cc3)c2)cc1 [GSK1398475] | 0%
2 | Clc1ccc(-c2cc(-c3c[nH]nc3-c3ccccn3)ccn2)cc1 [GW681251] | 21%
3 | CC(C)(C)OC(=O)NC1CCCN(c2cc(-c3ccc4c(N)n[nH]c4c3)nc(N)n2)C1 (stereo not drawn) [GSK2286096] | 5%
4 | CSc1ccc(NC2=C(c3ccccc3Cl)C(=O)NC2=O)cc1 [SB-342411] | 10%
5 | COC(=O)c1cccc(NC(=O)NCCNc2ccnc(Nc3ccc(F)cc3)n2)c1 [GSK1379883] | 23%
6 | Fc1cccc(COc2ccc(Nc3ncnc4sc(-c5ccc[nH]5)cc34)cc2Cl)c1 [GW707818] | 0%
7 | c1ccc(-c2ccc3c(-c4ccnc(Nc5ccc6c(c5)OCCO6)n4)cnn3n2)cc1 [GW818941] | 9%
8 | Fc1cccc(COc2ccc(Nc3ncnc4cc[nH]c34)cc2Cl)c1 | 22%
9 | COc1cc2c(Nc3cccc(NC(=O)c4ccccc4)c3)ncnc2cc1OCCCN1CCOCC1 [GSK223810] | 22%
10 | COc1ccc(NC(=O)c2ccc(-c3cc(-c4nnc(C)o4)ccc3C)cc2)cc1 [GW595885] | 11%
11 | Cl.Fc1ccccc1COc1ccc(Nc2ncnc3ccc(-c4nnc(C(F)(F)F)o4)cc23)cc1Cl [GW424170] | 15%
12 | CNc1nccc(-c2c(-c3ccc(F)cc3)ncn2CCCN2CCOCC2)n1 [SB-222516] | 5%
13 | Cc1cc(N2CCC(NS(=O)(=O)c3ccc(F)cc3)CC2)nc(Nc2cccc(C#N)c2)n1.O=C(O)C(F)(F)F [GSK1653537] | 11%
14 | Cn1ccc2ncnc(Oc3ccc(NC(=O)Nc4cccnc4)c(Cl)c3)c21 | 19%
15 | O=C(c1ccc(-c2cc(-c3c[nH]nc3-c3ccccn3)ccn2)cc1)N1CCCC1 [GW792479] | 0%
16 | Nc1nc(-c2ccc3c(N)n[nH]c3c2)cc(N2CCC[C@@H](C(=O)Nc3ccccc3)C2)n1.O=C(O)C(F)(F)F.O=C(O)C(F)(F)F [GSK2288359] | 18%
17 | Cl.Cl.c1ccc(-c2cc3ccncc3cc2OC2CCNCC2)cc1 [GSK1122999] | 27%
18 | Fc1ccc(-c2ncn(CCCNCc3ccccc3)c2-c2ccncc2)cc1 | 27%

Row | Structure (SMILES) | %Inh
19 | CCn1c(-c2ccncc2)nc2cnccc21 [SB-735216] | 0%
20 | C[C@H]1CC[C@@H](C(=O)Nc2ccccc2)CN1c1cc(-c2ccc3c(N)n[nH]c3c2)nc(N)n1 [GSK2283293] | 0%
21 | NC(=O)c1sc(-n2cnc3ccccc32)cc1OCc1ccccc1F [GSK1024306] | 6%
22 | Cl.Cn1ccc(-c2cccc(Nc3ccnc4cc(-c5nccs5)ccc34)c2)n1 [GW525701] | 0%
23 | FC(F)(F)c1cc(Nc2nccc(-c3c(-c4ccc(Cl)cc4)nn4ncccc34)n2)ccc1Cl [GW829351] | 11%
24 | N#Cc1ccc(Oc2ccc(Nc3ncnc4cc[nH]c34)cc2Cl)cc1 | 24%
25 | OCCOCCn1ccc2ncnc(Nc3ccc(Oc4cccc(Cl)c4)c(Cl)c3)c21 | 0%
26 | Fc1cccc(COc2ccc(Nc3ncnc4nn5ccccc5c34)cc2Cl)c1 [GW689066] | 0%
27 | Nc1nc(-c2ccccn2)c(-c2ccnc3ccccc23)s1 [GW548057] | 17%
28 | CCCc1ccc(S(=O)(=O)NC2CCN(c3ccnc(Nc4ccc(OC)cc4)n3)C2)cc1 (stereo not drawn) [GSK1379737] | 0%
29 | Cc1ccc(O)cc1Nc1cc(C(F)(F)F)nc2ccc(-c3ccncc3)cc12 [GW630823] | 2%
30 | CNc1nccc(-c2c(-c3ccc(F)cc3)ncn2C2CCN(C)CC2)n1 [SB-222903] | 0%
31 | Nc1nc(-c2cccnc2)c(-c2ccnc3ccccc23)s1 [GW684083] | 1%
32 | O=C(Nc1ccccc1)Nc1ccc(Oc2ccc3nccn3n2)cc1 | 0%
33 | CC(C)(C)c1ccc(-n2cnc3c(N)ncnc32)cc1 [SKF-97263] | 0%
34 | Cc1ccc(NC(=O)c2cccc(C#N)c2)cc1-c1ccc(C(=O)Nc2ccncc2)cc1 [GSK1398463] | 9%
35 | Cc1ccc(C)c(NC(=O)NCCNc2ccnc(Nc3ccc(F)cc3)n2)c1 [GSK1379878] | 0%
36 | Nc1nccc2scc(-c3ccc4c(c3)CCN4C(=O)Cc3cc(F)ccc3F)c12 [GSK2587663] | 7%

The compounds below were run on T1, CTK. Details: concentration: 1 μM, replicates: in singlicate; n = 1.
T1 construct: gene MATK

Row | Structure (SMILES) | %Inh
37 | COc1ccc(NC(=O)Nc2ccc(C)c(-c3ccc(C(=O)Nc4ccncc4)cc3)c2)cc1 [GSK1398475] | 0%
38 | Clc1ccc(-c2cc(-c3c[nH]nc3-c3ccccn3)ccn2)cc1 [GW681251] | 0%
39 | CC(C)(C)OC(=O)NC1CCCN(c2cc(-c3ccc4c(N)n[nH]c4c3)nc(N)n2)C1 (stereo not drawn) [GSK2286096] | 0%
40 | CSc1ccc(NC2=C(c3ccccc3Cl)C(=O)NC2=O)cc1 [SB-342411] | 0%
41 | COC(=O)c1cccc(NC(=O)NCCNc2ccnc(Nc3ccc(F)cc3)n2)c1 [GSK1379883] | 0%
42 | Fc1cccc(COc2ccc(Nc3ncnc4sc(-c5ccc[nH]5)cc34)cc2Cl)c1 [GW707818] | 0%
43 | c1ccc(-c2ccc3c(-c4ccnc(Nc5ccc6c(c5)OCCO6)n4)cnn3n2)cc1 [GW818941] | 2%
44 | Fc1cccc(COc2ccc(Nc3ncnc4cc[nH]c34)cc2Cl)c1 | 53%
45 | COc1cc2c(Nc3cccc(NC(=O)c4ccccc4)c3)ncnc2cc1OCCCN1CCOCC1 [GSK223810] | 0%
46 | COc1ccc(NC(=O)c2ccc(-c3cc(-c4nnc(C)o4)ccc3C)cc2)cc1 [GW595885] | 0%
47 | Cl.Fc1ccccc1COc1ccc(Nc2ncnc3ccc(-c4nnc(C(F)(F)F)o4)cc23)cc1Cl [GW424170] | 0%
48 | CNc1nccc(-c2c(-c3ccc(F)cc3)ncn2CCCN2CCOCC2)n1 [SB-222516] | 0%
49 | Cc1cc(N2CCC(NS(=O)(=O)c3ccc(F)cc3)CC2)nc(Nc2cccc(C#N)c2)n1.O=C(O)C(F)(F)F [GSK1653537] | 0%
50 | Cn1ccc2ncnc(Oc3ccc(NC(=O)Nc4cccnc4)c(Cl)c3)c21 | 21%
51 | O=C(c1ccc(-c2cc(-c3c[nH]nc3-c3ccccn3)ccn2)cc1)N1CCCC1 [GW792479] | 0%
52 | Nc1nc(-c2ccc3c(N)n[nH]c3c2)cc(N2CCC[C@@H](C(=O)Nc3ccccc3)C2)n1.O=C(O)C(F)(F)F.O=C(O)C(F)(F)F [GSK2288359] | 0%
53 | Cl.Cl.c1ccc(-c2cc3ccncc3cc2OC2CCNCC2)cc1 [GSK1122999] | 0%
54 | Fc1ccc(-c2ncn(CCCNCc3ccccc3)c2-c2ccncc2)cc1 | 25%

Row | Structure (SMILES) | %Inh
55 | CCn1c(-c2ccncc2)nc2cnccc21 [SB-735216] | 11%
56 | C[C@H]1CC[C@@H](C(=O)Nc2ccccc2)CN1c1cc(-c2ccc3c(N)n[nH]c3c2)nc(N)n1 [GSK2283293] | 0%
57 | NC(=O)c1sc(-n2cnc3ccccc32)cc1OCc1ccccc1F [GSK1024306] | 12%
58 | Cl.Cn1ccc(-c2cccc(Nc3ccnc4cc(-c5nccs5)ccc34)c2)n1 [GW525701] | 0%
59 | FC(F)(F)c1cc(Nc2nccc(-c3c(-c4ccc(Cl)cc4)nn4ncccc34)n2)ccc1Cl [GW829351] | 14%
60 | N#Cc1ccc(Oc2ccc(Nc3ncnc4cc[nH]c34)cc2Cl)cc1 | 5%
61 | OCCOCCn1ccc2ncnc(Nc3ccc(Oc4cccc(Cl)c4)c(Cl)c3)c21 | 0%
62 | Fc1cccc(COc2ccc(Nc3ncnc4nn5ccccc5c34)cc2Cl)c1 [GW689066] | 0%
63 | Nc1nc(-c2ccccn2)c(-c2ccnc3ccccc23)s1 [GW548057] | 0%
64 | CCCc1ccc(S(=O)(=O)NC2CCN(c3ccnc(Nc4ccc(OC)cc4)n3)C2)cc1 (stereo not drawn) [GSK1379737] | 0%
65 | Cc1ccc(O)cc1Nc1cc(C(F)(F)F)nc2ccc(-c3ccncc3)cc12 [GW630823] | 2%
66 | CNc1nccc(-c2c(-c3ccc(F)cc3)ncn2C2CCN(C)CC2)n1 [SB-222903] | 0%
67 | Nc1nc(-c2cccnc2)c(-c2ccnc3ccccc23)s1 [GW684083] | 0%
68 | O=C(Nc1ccccc1)Nc1ccc(Oc2ccc3nccn3n2)cc1 | 100%
69 | CC(C)(C)c1ccc(-n2cnc3c(N)ncnc32)cc1 [SKF-97263] | 0%
70 | Cc1ccc(NC(=O)c2cccc(C#N)c2)cc1-c1ccc(C(=O)Nc2ccncc2)cc1 [GSK1398463] | 19%
71 | Cc1ccc(C)c(NC(=O)NCCNc2ccnc(Nc3ccc(F)cc3)n2)c1 [GSK1379878] | 0%
72 | Nc1nccc2scc(-c3ccc4c(c3)CCN4C(=O)Cc3cc(F)ccc3F)c12 [GSK2587663] | 0%
